For 106 compounds, INHIBITION results are on record in ChEMBL document CHEMBL4513216, “Probing the Open Global Health Chemical Diversity Library for Multistage-Active Starting Points for Next-Generation Antimalarials” (ACS Infect Dis, 2020).

Hit rate of the full screen: of about 69,000 compounds, about 8,600 (12%) showed an effect of 50% or more. The full list was thinned out, with strong results kept by preference.

The subject of this test is Plasmodium berghei. The test is described as follows: Screen against P. berghei liver stage (PbLuc), transformed with Luciferase, at 10uM. Format: functional, HepG2. The settings on record: tested at 10 uM.
For the compound `CCN1CCN(C(=O)CCn2cccc2)CC1`, the INHIBITION came out at 2.69%.
Then `Cn1cc(CN2CCCN(C(=O)c3sccc3C#N)CC2)cn1`, with -5.25%; and `Cc1nc(CN2CCN(C(=O)C(c3ccccc3C)N(C)C)CC2)no1` (stereo unspecified), with 6.66%.
Then `COCCN1C[C@@H](c2ccccc2)[C@@]2(CCN(CC(=O)N(C)C)C2=O)C1`, with -4.82%; and `O=C(CC1CN(Cc2ccccc2)CCO1)NC1CCCC1` (stereo unspecified), with -15.8%.
The result for `CC(C(=O)N1CCCN(Cc2cscn2)CC1)N1CCOCC1` (stereo unspecified) reads -4.3%; that for `COCCNC(=O)NCc1cc(-c2cccs2)n(C2CCCC2)n1`, 43.9%; that for `CN(C)S(=O)(=O)N1C[C@@H]2C[C@H](C(=O)Nc3ccccc3)[C@H](C1)O2`, -22.5%.
Consider `CCc1ncc(C(=O)N2CCN(Cc3ncccc3C)CC2)cn1`, for which the INHIBITION worked out at 7.25%.
On to `CC(C)c1nn(C)c(N(C)C)c1CNCc1cccc(CN(C)C)c1`, for which the INHIBITION is on record as 21.8%.
Consider `Cc1ccc(C(=O)N2CCC(Oc3ccccc3)CC2)c(=O)[nH]1`, for which the INHIBITION was 29.4%.
`Cc1cc(=O)[nH]c(-n2nc(C)c(CCC(=O)NCc3cccs3)c2C)n1`: the INHIBITION turned out to be 72.2%.
The result for `CC(C)(C)CC(=O)NCC(=O)Nc1ccn(Cc2ccncc2)n1` reads -12.4%.
Then `CN(Cc1ccc([S+](C)[O-])cc1)c1cncc(Cl)n1` (stereo unspecified), with 52.2%; and `COc1cc(NCc2c(C)noc2C)c(OC)cc1Cl`, with 28.7%; and `CCOC1CCCN(C(=O)CCOc2ccc(C)cc2OC)C1` (stereo unspecified), with 8.59%.
Take `CCCNC(=O)CCNC1CSCCc2ccccc21` (stereo unspecified): the INHIBITION turned out to be 76.9%.
Then `CS(=O)(=O)N1CCc2ncc(CNC(=O)C3CCC3)n2CC1`, with -18.2%; and `CCn1ccc(NC(=O)C2CCC(=O)N2Cc2ccc(C)o2)n1` (stereo unspecified), with -20.8%.
The result for `O=C(NCc1cc(C2CC2)n(C2CCCC2)n1)C1CC1` reads 44.4%; that for `Cc1noc(C)c1C(=O)NCc1ccnc(OCC(F)(F)F)c1`, 63.6%.
Then `Cc1cc(CN(C)C2CCN(c3cccc(-c4cscn4)c3)CC2)on1`, with 44.8%.
As for `O=C(NCC(c1ccccc1)N1CCOCC1)Nc1cn[nH]c1` (stereo unspecified), the INHIBITION was -113%.
As to `CCn1nc(C)c2nn(CC(=O)NC3CCSCC3)cc21`, the INHIBITION is on record as 25.4%.
For `Cc1ccccc1CC(=O)N1C[C@@H]2COC[C@]2(CN(C)C)C1`, the INHIBITION was 20.5%.
For the compound `Fc1cc(CNCc2ccc3c(c2)CCO3)ccc1N1CCOCC1`, the INHIBITION was 55.1%.
Take `Cn1cc(CN2CCC3(CC(=O)N(c4ccc5c(c4)OCO5)C3)C2)cn1` (stereo unspecified): the INHIBITION was 27.3%.
Regarding `Cc1ccccc1C1(C(=O)NCCN2CCOCC2)CCOCC1`, the INHIBITION came out at -33.5%.
`O=C(C1CCCc2[nH]ncc21)N1CCCC2(C1)OCCO2` (stereo unspecified): the INHIBITION turned out to be 50.8%.
Take `CN(C)c1cc(C2CCCN2C(=O)c2noc3c2CCCC3)ccn1` (stereo unspecified): the INHIBITION is given as -13.2%.
Take `c1ccc(CN2CCOC3(CCCN(c4nccs4)C3)C2)cc1` (stereo unspecified): the INHIBITION is on record as 43.9%.
Turning to `Cc1cnn(CC2CCCN2Cc2noc(C3CC3)n2)c1` (stereo unspecified), the INHIBITION came to 37.9%.
The result for `COCc1nc(C(=O)N2CCCC2c2cc(C)no2)cs1` (stereo unspecified) reads -3.2%; that for `CCc1ncnc(N2CCCC(c3cc(C(N)=O)[nH]n3)C2)c1F` (stereo unspecified), -24%.
The result for `N#Cc1cc(F)ccc1NCC1CCS(=O)(=O)CC1` reads -3.26%; that for `CC(Cn1cccn1)NC(=O)NCc1cccnc1OC(C)C` (stereo unspecified), 11.2%.
Regarding `CN1CCOC(CNCc2csc(C3CCCCC3)n2)C1` (stereo unspecified), the INHIBITION worked out at 13.6%.
Take `c1cnnc(N2CCCC2CNCc2nc(-c3cccs3)no2)c1` (stereo unspecified): the INHIBITION was 31.9%.
The result for `Cc1nn(C)c(N(C)C)c1CNCCCN(C(C)C)S(C)(=O)=O` reads 6.15%; that for `CN(C)c1ccc(CC2CCN(c3cnccn3)C2)nn1` (stereo unspecified), 0.696%; that for `CCC(=O)N1CCCC1c1n[nH]cc1-c1ccccc1F` (stereo unspecified), -6.73%.
Then `CC(C)CN1CC(C(=O)NCCNc2ncccn2)CC1=O` (stereo unspecified), with 21.6%; and `O=C(c1c[nH]cn1)N1CCOCC2(C1)CN(c1ccccc1)C(=O)CO2` (stereo unspecified), with 8.52%.
The result for `N#Cc1cccc(N2CC3(CCN(C(=O)c4ccncc4)C3)CC2=O)c1` (stereo unspecified) reads 21.5%.
As to `Cc1cc(N2CCN(Cc3cn(C)nc3C)CC2)cc(C2CCCN2)n1` (stereo unspecified), the INHIBITION was determined as -10%.
Then `COCCN(C(=O)c1ccn(-c2ccc(OC)cc2)n1)C(C)C(N)=O` (stereo unspecified), with 0.0996%; and `Cc1csc(CN2CCC3(CC2)COC(COc2ccccn2)C3)n1` (stereo unspecified), with 47.5%; and `C=C(C)COc1cccc(C(=O)N2CCC(O)(c3ccccc3)CC2)c1`, with 65.6%.
Then `CCNC(=O)[C@@H]1C[C@H](N)CN1C(=O)CCc1ccccc1Cl`, with -6.83%.
Then `COc1ccccc1OCc1cc(C(=O)N2CCN[C@H](C)C2)n[nH]1`, with 51.8%; and `CN(C)c1ccc(C(=O)NCCCNc2ccc(C(F)(F)F)cn2)cc1`, with 38.95%.
Regarding `CCc1nc(CN2CCCN(c3nn4cc(C)nc4s3)CC2)no1`, the INHIBITION is 85.2%.
The result for `CCc1nn(-c2cc(Oc3ccccc3)nc(C)n2)c(N)c1C#N` reads 31.8%; that for `O=C(NC1CCC(O)CC1)c1cnc2c(cnn2C2CCCC2)c1` (stereo unspecified), 11.3%.
Regarding `CCCn1nnnc1COC(=O)C1COc2ccccc2O1` (stereo unspecified), the INHIBITION is given as 49%.
Then `O=C(NC[C@H]1OC[C@@H](NC2CCNCC2)[C@@H]1O)C1CCCC1`, with 24.5%; and `O=C(Cn1c(=O)[nH]c2cn(-c3ccccc3)c(=O)n21)NC1CCCCC1`, with -6.61%; and `CCOC(=O)[C@@H]1[C@@H](c2ccccc2)CN2CCN(C(=O)C3CC3)C[C@H]12`, with 12.4%.
Regarding `COC[C@@]12CC[C@@H](N3CCOCC3)C[C@H]1CCN(c1cc(C)ccn1)C2`, the INHIBITION is reported as 70.3%.
Then `CSc1cc2c(cc1NC(=O)NCC1CCOC1)OCCO2` (stereo unspecified), with 67.3%; and `CCN(CC)S(=O)(=O)c1ccc(C(=O)NC(C)(C#N)C2CC2)cc1` (stereo unspecified), with -5.1%.
On to `CC(C)c1nc(C2CCCN(c3nccc(N4CCCC4)n3)C2)no1` (stereo unspecified), for which the INHIBITION stood at 23.1%.
As to `Cc1nn(C)c(Cl)c1C1CCCN1C(=O)c1ccc2c(c1)COC2` (stereo unspecified), the INHIBITION came out at 7.12%.
For `CC(C)CN1CCC(NC(=O)c2ccc(F)cc2I)CC1`, the INHIBITION is listed as 50.1%.
Regarding `CCc1nc2n(n1)CCCC2NC(=O)Nc1cc(OC)ccc1C` (stereo unspecified), the INHIBITION stood at 13.5%.
Then `CC(=O)N1CCC(n2nccc2-c2cnc(N3CCCC3)nc2)CC1`, with 33.7%; and `CCC(=O)N1CCCCC1c1nc(O)c2c(n1)CN(S(C)(=O)=O)CC2` (stereo unspecified), with 10.9%; and `CCN(CC)S(=O)(=O)c1ccc2c(c1)N(Cc1cccnc1)C(=O)CS2`, with -3.5%.
`CS(=O)(=O)c1ccc2c(c1)N(C(=O)c1cccc(F)c1)CCC2`: the INHIBITION is given as 9.63%.
Take `CCOC(=O)C1CCN(c2nccc(-n3nc(C)cc3C)n2)CC1`: the INHIBITION is -79.8%.
For the compound `Cc1cccc(CC(=O)N2CCCC(c3n[nH]c4nccnc34)C2)c1` (stereo unspecified), the INHIBITION came out at 50.8%.
The result for `CCOc1ccc(NC(=O)N2CCNC(=O)C2)c(C(F)(F)F)c1` reads 40.2%; that for `CN(C)CCN1C[C@@H]2CN(C(=O)C3CCOC3)C[C@@H]2C1=O` (stereo partly specified), 12.7%; that for `O=C1CCC(=O)N1c1nn(Cc2ccccc2Cl)cc1Cl`, 20.4%.
The result for `CC(=O)NCCc1cc2nc(-c3ccncc3)ccn2n1` reads 14.105%; that for `CCOc1ccc(Br)cc1C1CCCCN1` (stereo unspecified), 18.4%.
As for `CN(C)C(=O)CC1CC2(CCN(Cc3ccoc3)CC2)c2ccccc21` (stereo unspecified), the INHIBITION was -6.23%.
Turning to `COc1ccc(C(C)NC(=O)c2nn(C)c(C)c2Br)cc1` (stereo unspecified), the INHIBITION was determined as 30.2%.
The result for `CN(C)S(=O)(=O)NC(=O)CC(c1ccccc1)C(F)(F)F` (stereo unspecified) reads 62.8%; that for `Cc1cccn2cc(CNS(=O)(=O)N3CCOCC3)nc12`, 19.8%; that for `COc1ccc(CCC(=O)N2CCCC(n3cncn3)C2)cc1` (stereo unspecified), -7.35%.
The result for `CN(C(=O)c1cccn1C)C1CCC(NC(=O)OC(C)(C)C)CC1` (stereo unspecified) reads 22.3%; that for `Cc1ccc(Oc2cc(CN)ccn2)cc1C`, 45.7%.
For `CC(C)c1[nH]c2ncccc2c1CN1CCOCC1`, the INHIBITION is -21.6%.
In the case of `O=C(CC1=CSC2=NCCN12)N1CCCC(CCc2cccc(F)c2)C1` (stereo unspecified), the INHIBITION was found to be 68.5%.
With `O=C(NCCNc1ncccn1)C1CC(=O)N(C2CCCC2)C1` (stereo unspecified), the INHIBITION came to 21.6%.
Consider `CCC(C(=O)N(Cc1ccccn1)C1CCCCC1)n1cccn1` (stereo unspecified), for which the INHIBITION is given as 72.1%.
As for `CCOCCS(=O)(=O)c1nnc(NCCOC)s1`, the INHIBITION is reported as 12.2%.
Take `O=C1CCCCN1CCC(=O)N1CCCCC1c1ccc(F)cc1` (stereo unspecified): the INHIBITION amounted to 53.6%.
Then `CCN(Cc1cnn(C)c1)C(=O)c1ccc(C)c(N2CCNC2=O)c1`, with 28.2%; and `CC[C@H]1CN(C(=O)c2ccc(-n3cnnc3)nc2)CC[C@@]1(C)O`, with 53.8%; and `Cc1nc(CN2CCCN(C(=O)CCc3ccco3)CC2)cs1`, with 12.7%.
Then `COc1ccc(-n2cccn2)c(CN2CCC3(CCCNC3)C2)c1` (stereo unspecified), with 13%.
Then `O=C(CCCn1nnc(-c2ccc(F)cc2)n1)N1CCOCC(CO)C1` (stereo unspecified), with 52%; and `CCC1CN(c2nnc(C)c(C)c2C#N)CCO1` (stereo unspecified), with 17.8%; and `N#CC1(NC(=O)c2cc(Cl)c3c(c2)OCCCO3)CCC1`, with -14.2%.
Turning to `COc1ccc(Br)cc1SCCC(N)=O`, the INHIBITION was 16.1%.
Take `CCCC(=O)NC(C)c1nnc2n1CCC2` (stereo unspecified): the INHIBITION was 3.73%.
In the case of `Cc1ccc2c(n1)N(C)CCN(C(=O)C1CC1)C2`, the INHIBITION is 7.84%.
As to `CN(Cc1ccccc1)CC(C)(C)NC(=O)c1ccon1`, the INHIBITION worked out at 38.7%.
The result for `O=C(CN1CCc2sccc2C1)Nc1ccnc2ccnn12` reads 82.2%.
Then `CN(C)c1cnn(CC(=O)N2Cc3ccccc3C2)c(=O)c1`, with 31.4%; and `CCOc1ccc(C2CCCN2Cc2nnnn2C2CC2)cc1` (stereo unspecified), with 48.2%.
Take `COc1ccc(S(=O)(=O)NC2(CC(N)=O)CCC2)cc1`: the INHIBITION is given as 42.7%.
`CCC(CO)N(Cc1cccs1)C(=O)Cc1ccncc1` (stereo unspecified): the INHIBITION is recorded as 41.4%.
Then `CCCN(CCC)CCNc1c(-c2ccccc2)c(=O)c1=O`, with 49.5%.
